Broadly, the inhibition is the relative decrease from the control value, in per cent.

Screen size: about 370,000 compounds; about 2,600 (0.7%) were called active.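 The calls were made as follows: active = inhibition above a cutoff: mean of compounds within the control limits plus 3 SD of those (cut at about 17% in these data); inactive = the rest.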 For the sample, actives were picked, then their nearest neighbours and some compounds at random.

For this experiment, the target named is Sialate O-acetylesterase (Homo sapiens) (UniProt Q9HAT2). Put plainly: human SIAE inhibitors, primary screen, biochemical, fluorescence polarization, FP-Rh probe, 1536-well HTS (AID 1053197).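 Also: 0% = plate median of compound wells and 100% = probe without SIAE protein.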 As to conditions: SIAE FP-Rh probe binding, at 9.66 µM, active compounds read high. (In general: In fluorescence polarisation assays a small probe gives low polarisation when free and higher when bound to something large.)
Sequence of Sialate O-acetylesterase (Homo sapiens) (Q9HAT2 whole entry, looked up): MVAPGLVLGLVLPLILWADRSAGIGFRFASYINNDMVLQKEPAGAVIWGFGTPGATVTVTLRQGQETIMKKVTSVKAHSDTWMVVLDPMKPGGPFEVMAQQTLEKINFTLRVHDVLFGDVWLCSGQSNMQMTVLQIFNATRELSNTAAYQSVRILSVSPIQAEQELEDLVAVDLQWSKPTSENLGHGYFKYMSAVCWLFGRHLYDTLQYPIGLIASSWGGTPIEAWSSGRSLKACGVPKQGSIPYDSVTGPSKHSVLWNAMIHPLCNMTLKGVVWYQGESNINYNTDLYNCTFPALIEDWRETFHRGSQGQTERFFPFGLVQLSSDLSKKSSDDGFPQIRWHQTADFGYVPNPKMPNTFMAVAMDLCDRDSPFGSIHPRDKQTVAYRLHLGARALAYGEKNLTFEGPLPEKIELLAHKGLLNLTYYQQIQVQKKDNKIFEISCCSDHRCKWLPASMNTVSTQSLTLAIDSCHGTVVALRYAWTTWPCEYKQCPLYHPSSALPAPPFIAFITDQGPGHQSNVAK
As to `C/C(=N\NC(=O)CNc1cccc2ccccc12)c1ccc(Br)s1`, the inhibition was -5.3% (inactive). Take `Cc1c(NS(=O)(=O)c2cccc(C(=O)Nc3ccc(SC(F)F)cc3)c2)c(=O)n(-c2ccccc2)n1C`: the inhibition is -14% (inactive).

On to `COC(=O)[C@]12C[C@H](CC(=O)NCc3cccs3)C(=O)N(CCc3ccc(OC)c(OC)c3)C1=C[C@H](C(C)C)O[C@@H]2C1CC1`, for which the inhibition is 9.66% (inactive). Consider `CC(=O)OC12CCCN(C1)/C(=C/c1ccncc1)C2` (configuration not stated), for which the inhibition was 0.93% (inactive). Take `O=C(O)c1ccccc1N=N/C(=N/Nc1cc(S(=O)(=O)O)ccc1O)c1ccccc1`: the inhibition is 28.9% (active). Consider `Cc1cccc(C(=O)N2CCC(c3nc4ccccc4s3)CC2)c1`, for which the inhibition was 1.7% (inactive). For `CN1c2ccc(C=O)c3c(C=O)ccc(c23)N(C)C1(C)C` the value was 21.9% (active); for `O=C(NCc1cccnc1)c1ccc2nc([C@@H]3O[C@H](CO)[C@H](O)[C@H](O)[C@H]3O)[nH]c2c1`, -0.84% (inactive); for `CN(c1ccc(O)cc1)c1nc(-c2cccnc2)cs1`, 7.08% (inactive). As to `N[C@@H](Cc1ccccc1)C(=O)N1CCC[C@@H]1C(=O)N1CCC2CCN(S(=O)(=O)c3ccccc3)CC21` (some centres not stated), the inhibition was 1.02% (inactive).

In the case of `CCCC(=O)NC(=S)Nc1ccc(CN2CCOCC2)cc1`, the inhibition is -1.23% (inactive). The value for `C[C@@H]1O[C@@H](OC[C@H]2O[C@@H](Oc3c(-c4ccc(O)cc4)oc4cc(O)cc(O)c4c3=O)[C@H](O)[C@@H](O)[C@@H]2O)[C@H](O)[C@H](O)[C@H]1O` was 19.5% (active). The value for `Cc1cc(C)nc(NC(=S)N2CCN(c3ccc(C(F)(F)F)cn3)CC2)c1` was -2.17% (inactive). Turning to `COc1ccc(C(=O)OCCN(C)C2CN(Cc3cn(Cc4cccc(C)c4)nn3)S(=O)(=O)C2)cc1OC` (configuration not stated), the inhibition is -4.69% (inactive). For `O=S1(=O)c2ccc(Br)cc2OC[C@H](Cc2ccccc2)N1Cc1cn(Cc2ccccc2)nn1` the value was 3.61% (inactive). Consider `O=C(OC12CCCN(C1)/C(=C/c1ccccc1)C2)c1ccco1` (configuration not stated), for which the inhibition is 0.28% (inactive). For `O=C(CSc1ccc(-c2ccc(F)cc2)nn1)Nc1ccc2c(c1)OCCO2`, the inhibition was 9.37% (inactive). With `Cc1ccc(NC(=S)NCCN2CCOCC2)cc1`, the inhibition is 57.3% (active).

For the compound `CNS(=O)(=O)c1ccc2c(c1)[nH]c(=S)n2C`, the inhibition is 18.6% (active). In the case of `CCOC(=O)CC1=CC(=O)Nc2ccccc2N1`, the inhibition is 2.76% (inactive). Turning to `Cc1ccc2c(c1)C1CN(C)CCC1N2C(=S)Nc1ccc(Cl)cc1Cl` (configuration not stated), the inhibition was -1.14% (inactive). In the case of `CN(C)CC(=O)N[C@@H]1C[C@@H]2O[C@H](CO)CC[C@@H]2O[C@@H]1CCc1ccc(C#Cc2ccccc2)cc1`, the inhibition was 5.34% (inactive). Take `Cc1c(CN2CCCCC2)c(O)n(CCO)c(=O)c1C#N`: the inhibition was -5.55% (inactive). For `Cc1ccc(C(=O)C2CCN(CC(=O)NCCC(C)C)CC2)cc1` the value was 4.25% (inactive).

Consider `COC(=O)[C@]12C[C@H](CC(=O)N3CCOCC3)C(=O)N(Cc3ccc(Cl)cc3Cl)C1=C[C@H](C(C)C)O[C@@H]2C1CC1`, for which the inhibition was 7.42% (inactive). Regarding `CC(c1c[nH]c2ccccc12)c1c(-c2ccccc2)n(C)c2ccccc12` (configuration not stated), the inhibition is 10.3% (inactive). For `CCCCCCCCNS(=O)(=O)/C=C/c1cc(C)ccc1CNC(=O)OC(C)(C)C` the value was -1.33% (inactive).

On to `CCOC(=O)c1cc2cc(-c3c(C(=O)OCC)oc4cc(O)cc(O)c4c3=O)ccc2o1`, for which the inhibition was 17.1% (inactive).

For the compound `Cc1cc2ccccc2n1CCNC(=O)COc1ccc2ccccc2c1`, the inhibition was 27.9% (active).

Regarding `COc1ccc(C#CCNCc2ccc(OC)cc2OC)cc1`, the inhibition was 3.3% (inactive). As to `CCC(=O)Nc1ccc(C(=O)CSc2nnc(CNc3ccc(Cl)cc3)o2)cc1OC`, the inhibition is -0.55% (inactive). As for `Cc1nn(-c2ccccc2)c(C)c1NC(=O)COC(=O)c1cc(Cl)ccc1O`, the inhibition was -4.36% (inactive). With `C=CCN1C(=O)[C@@H](CC(=O)N2CCN(C(=O)c3ccco3)CC2)[C@]2(C(=O)OC)CCCCC=C12`, the inhibition was 2.59% (inactive). Turning to `CCC(Oc1ccccc1)C(=O)OCC(=O)Nc1c(C)nn(-c2ccccc2)c1C` (configuration not stated), the inhibition was 5.85% (inactive). With `CCOc1ccc(/C=N/OCC(=O)NCc2cccs2)cc1`, the inhibition was -7.11% (inactive). Consider `CCOC(=O)C1=C(C)NC(SC)=NC1c1ccccc1` (configuration not stated), for which the inhibition was 5.58% (inactive). In the case of `O=C(NCc1ccco1)/C(=C\c1cccc([N+](=O)[O-])c1)NC(=O)c1ccco1`, the inhibition was -0.85% (inactive).

Turning to `COc1ccc(CN(CCN2CCOCC2)C(=O)c2ccc(C)cc2)cc1OC`, the inhibition was -2.14% (inactive). Consider `COc1ccc(/C=C2\CC3(OC(C)=O)CCCN2C3)cc1` (configuration not stated), for which the inhibition is 5.11% (inactive). Regarding `C=CCN1C(=O)[C@H](CC(=O)N2CCN(C(=O)OCC)CC2)[C@@]2(C(=O)OCC)CCCC=C12`, the inhibition was 10.1% (inactive). The value for `COc1ccc(Cn2cc(COC(=O)N(C)Cc3ccccc3)nn2)cc1` was 0.99% (inactive); that for `CCN(CC)C(=O)CC[C@H]1CC[C@]2(CCCN(Cc3ccc(Cl)cc3)C2)O1` was -1% (inactive). As to `CCOC(=O)C1=C(C)NC2=C(C(=O)CC(C)(C)C2)C1c1ccc2c(c1)OCO2` (configuration not stated), the inhibition is -1.17% (inactive). In the case of `Cc1ccc(Cn2cc(COC(=O)N(C)Cc3ccccc3)nn2)cc1`, the inhibition was 2.24% (inactive).

As for `Cc1ccc(C2Nc3cccc4cccc(c34)N2)cc1`, the inhibition was 29.6% (active).

Take `CCn1c(=O)n(CC)c2cc(N3CCCC3)c(NC(=O)c3ccccc3Br)cc21`: the inhibition was 17.9% (active). For `C[C@@H]1CN([C@@H](C)CO)C(=O)c2cccc(NC(=O)Nc3cccc4ccccc34)c2O[C@H]1CN(C)S(=O)(=O)c1ccccc1F` the value was -1.21% (inactive); for `CCCCn1c(N)c(N(CC(C)C)C(=O)CN(C)S(=O)(=O)c2ccc(F)cc2)c(=O)[nH]c1=O`, 2.93% (inactive).

With `Cc1cc(NS(=O)(=O)c2ccc(NC(=O)CSc3nnc(SCc4ccc(F)cc4)s3)cc2)nc(C)n1`, the inhibition was -8.85% (inactive). For `O=C(CN1CCCc2ccccc21)NCc1ccc(F)cc1` the value was 7.37% (inactive).

Take `Cc1ccc(-c2csc(NCCc3nc4cc(Cl)c(Cl)cc4n3CCOCCO)n2)cc1`: the inhibition was 1.85% (inactive). As for `CCCC[C@H](C(=O)N(CC)c1ccccc1)[C@@H](O)c1ccc2ccccc2c1`, the inhibition was -0.99% (inactive). Consider `O=C(Nc1nc2ccc(Cl)cc2s1)c1cc(-c2ccc(Cl)cc2)nc2ccccc12`, for which the inhibition is -3.74% (inactive).

For the compound `C#CCCN([C@H](C(=O)OC)C(C)C)S(=O)(=O)c1ccc(F)cc1Br`, the inhibition was 0.24% (inactive). For the compound `CCOc1cc(N2CCOCC2)c(OCC)cc1NC(=O)C1=NN(c2cccc(C)c2)C(=O)CC1`, the inhibition was 7.16% (inactive). For the compound `O=C(NCc1cccs1)c1ccc2c(c1)ncn2C1CCCC1`, the inhibition was 6.82% (inactive). Consider `COC(=O)c1cc(S(=O)(=O)N2CCN(C(=O)C3CCCO3)CC2)cn1C` (configuration not stated), for which the inhibition is -4.53% (inactive). As for `COc1ccccc1N1CCN(c2ccc([N+](=O)[O-])nc2)CC1`, the inhibition was 3.93% (inactive).

For the compound `COc1ccc(N2CCN(CCNS(=O)(=O)c3ccc([N+](=O)[O-])cc3)CC2)cc1`, the inhibition was 1.89% (inactive). Consider `COc1ccc(-n2c(SCC(=O)Nc3ccc(C)c(Cl)c3)nc3ccccc3c2=O)cc1`, for which the inhibition is -5.2% (inactive).

For the compound `Cc1ccc(Nc2nc(-c3ccc(O)cc3O)cs2)nc1`, the inhibition is 20.7% (active). Take `COC(=O)C(C)Sc1ccc2nnc(-c3cccc(F)c3)n2n1` (configuration not stated): the inhibition was 24.6% (active). On to `CCn1c(SC)nc(O)c(C(c2ccc(OC)c(O)c2)c2c(O)nc(SC)n(CC)c2=O)c1=O`, for which the inhibition was 26.7% (active).

Regarding `CCOc1cc(N2CCOCC2)c(OCC)cc1NC(=O)COc1cccc2cccnc12`, the inhibition is 25.5% (active). For `O=C(NC1CCCCN(Cc2ccc(Cl)cc2)C1=O)c1ccc(Br)cc1` (configuration not stated), the inhibition is -3.06% (inactive).

Regarding `C#CCN([C@H](C(=O)OC)C(C)CC)S(=O)(=O)c1ccccc1Br` (some centres not stated), the inhibition is -0.84% (inactive).

Consider `COc1ccc(-c2cc(-c3nnc(SCC(=O)Nc4cccc5ccccc45)n3N)[nH]n2)cc1`, for which the inhibition was 1.67% (inactive). Turning to `CCOC(=O)[C@]12CCCC3=C1N(CCC3)C(=O)[C@@H](CC(=O)NCC13CC4CC(CC(C4)C1)C3)C2`, the inhibition was -1.2% (inactive). `Cc1ccnc(NS(=O)(=O)c2ccc(NC(=O)c3ccc(S(=O)(=O)N4CCOCC4)cc3)cc2)n1`: the inhibition was 21% (active). Take `COc1ccc(CN2C/C(=C/c3ccccc3)N3C(=O)C[C@@H](c4ccccc4)N=C23)c(OC)c1`: the inhibition was 3.22% (inactive). The value for `O=C(Nc1cccc(Cc2ccccc2)c1)Nc1ccc2nc([C@@H]3O[C@H](CO)[C@@H](O)[C@H](O)[C@H]3O)[nH]c2c1` was 21% (active); that for `O=C(Nc1ccc(Br)cc1)OCCN1C(=O)CCC12CCC(c1ccccc1)CC2` (configuration not stated) was 2.49% (inactive); that for `O=C1CC[C@@]23CCCN2C(=O)CCC[C@H]3[C@H]1Cc1ccccc1` was 4.29% (inactive).

Regarding `Cc1ccc(C(=O)CCC(=O)N(C)CC(=O)Nc2c(Cl)cccc2Cl)cc1`, the inhibition is 4.52% (inactive). Take `CCOC(=O)[C@@]12CCC3=C1N(CCC3)C(=O)[C@H](CC(=O)N1CCN(C(=O)c3ccco3)CC1)C2`: the inhibition was 8.17% (inactive). For the compound `CC(NS(=O)(=O)c1ccc(Cl)cc1)C(=O)Nc1ccc2c(c1)OCCO2` (configuration not stated), the inhibition is 17.1% (active). The value for `NS(=O)(=O)c1ccc(NC(=S)NNC(=O)c2cccs2)cc1` was 4.71% (inactive); that for `CC(=O)NS(=O)(=O)c1ccc(N/C(N)=N/c2nc(C)cc(C)n2)cc1` was -5.5% (inactive). As to `Oc1ccc(N=Cc2c(O)ccc3ccccc23)cc1`, the inhibition was 21% (active). On to `COc1ccc2[nH]cc(CCN3C(=O)c4ccc(C(=O)O)cc4C3=O)c2c1`, for which the inhibition was 11.4% (inactive). Consider `CC(=O)c1cc(-c2ccc3ccccc3c2)c(=O)n2c1CCC2`, for which the inhibition was -1.29% (inactive). For `COC(=O)C1CN(Cc2ccc(F)cc2)CCS(=O)(=O)N1Cc1ccc(Cl)cc1` (configuration not stated), the inhibition is -1.35% (inactive). Turning to `COc1ccc2c(c1)CN1CN(CCc3ccccc3)S(=O)(=O)CC21` (configuration not stated), the inhibition is -7.42% (inactive). For the compound `O=C(c1ccncc1)N1CC[C@H]2[C@H](CCCN2Cc2ccc(F)cc2)C1`, the inhibition is 2.68% (inactive). On to `CC(c1ccc(N)cc1)c1cn(C)c2ccccc12` (configuration not stated), for which the inhibition is 10.7% (inactive). As to `Oc1ccc(/C=N/N(Cc2ccccc2)c2ccccc2)cc1`, the inhibition was 19.4% (active). Turning to `COC(=O)[C@]12C[C@H](CC(=O)NCCCN3CCCC3=O)C(=O)N(CCc3ccc(OC)c(OC)c3)C1=C[C@H](COCc1ccccc1)O[C@@H]2C`, the inhibition is -1.06% (inactive).
